Results on 7 compounds are retold here after PubChem BioAssay (NCI).

About 83,000 compounds went through this panel and 20% of them were active in at least one assay; those are over-represented in the sample as a whole.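 Each cell line was grown in a 96-well plate and treated with one concentration of compound for 48 hours. Values below 10 were considered active.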 Values without a mark were called inactive. Calls of active or inactive are those of the source.

Test systems include NCI-H23 lung; NCI-H226 lung; NCI-H322M lung; HOP-62 NSCLC; NCI-H460 lung; HOP-92 NSCLC; NCI-H522 lung; A549/ATCC NSCLC; 786-0 renal; COLO 205 colon; DU-145 prostate; K-562 leukemia; MALME-3M melanoma; MDA-MB-231 breast; RXF 393 renal; SF-268 CNS; SF-295 CNS; SF-539 CNS; UACC-257 melanoma; M14 melanoma.
Assay in all cases: NCI-60 one-dose screen, 48 h (100 = growth as untreated, 0 = no growth, -100 = all killed)
What all share (settings): 10 µM unless noted

In the case of `COc1cc(C=Nc2oc(-c3ccccc3)c(-c3ccccc3)c2C#N)cc(CN2CCCC2)c1O`, the growth was 94.8% with NCI-H23 lung; 93.7% with NCI-H226 lung; 103% in the assay with NCI-H322M lung; 94% with HOP-62 NSCLC; 102% with NCI-H460 lung; 85.6% with HOP-92 NSCLC. Further, the growth in the assay with NCI-H522 lung is 85.8%; in the assay with A549/ATCC NSCLC, 94.4%; in the assay with 786-0 renal, 99.3%; in the assay with COLO 205 colon, 114%; in the assay with DU-145 prostate, 108%; in the assay on K-562 leukemia it was 94.4%. Also, the growth was 117% with MALME-3M melanoma; 95.7% in the assay on MDA-MB-231 breast; 111% in the assay with RXF 393 renal; 96.4% in the assay on SF-268 CNS; 98.5% with SF-295 CNS; 95.1% in the assay on SF-539 CNS. Further, the growth was 107% in the assay with UACC-257 melanoma and 100% in the assay on M14 melanoma.

Regarding `COCC(=O)Oc1cc(-c2ccc(C)cc2C)c(OC(=O)COC)c(-c2ccc(C)cc2C)c1`, the growth with NCI-H23 lung is 68.8%; in the assay on NCI-H226 lung it was 59.8%; in the assay on NCI-H322M lung, 79%; with HOP-62 NSCLC, 61.5%; in the assay with NCI-H460 lung, 17.4%; with HOP-92 NSCLC it was 66.7%. The growth in the assay on NCI-H522 lung is 30.9%; in the assay with A549/ATCC NSCLC, 43.7%; in the assay on 786-0 renal, 69.6%; in the assay with COLO 205 colon it was 48.4%; in the assay on DU-145 prostate, -16.9% (active); in the assay on K-562 leukemia, 40.8%. Further, the growth with MALME-3M melanoma is 85.3%; with MDA-MB-231 breast it was 49.7%; with RXF 393 renal, 73.5%; with SF-268 CNS it was 44.5%; in the assay with SF-295 CNS it was 57.5%; with SF-539 CNS it was 45.7%. For the same compound, the growth was 71.2% in the assay on UACC-257 melanoma and 65.1% in the assay with M14 melanoma.

For the compound `C=C(C)[C@@H]1CC[C@]2(CO)CC[C@]3(C)[C@H](CC[C@@H]4[C@@](C)(CCCN)[C@H](C(=C)C)CC[C@]43C)[C@@H]12`, the growth was -70.1% (active) in the assay with NCI-H23 lung; 13.1% with NCI-H226 lung; -53.9% (active) with NCI-H322M lung; -62.8% (active) with HOP-62 NSCLC; -93.8% (active) in the assay on NCI-H460 lung; -41% (active) in the assay on HOP-92 NSCLC. Besides, the growth was -48.6% (active) with NCI-H522 lung; -68.8% (active) with A549/ATCC NSCLC; -98.5% (active) with 786-0 renal; -58% (active) in the assay on COLO 205 colon; -44.8% (active) in the assay with DU-145 prostate; -5.14% (active) in the assay on K-562 leukemia. Further, the growth with MALME-3M melanoma was -94.7% (active); in the assay with MDA-MB-231 breast, -96.3% (active); in the assay on RXF 393 renal it was -85.3% (active); in the assay on SF-268 CNS, -41.9% (active); in the assay with SF-295 CNS, -75.5% (active); in the assay on SF-539 CNS it was -97.1% (active). The growth was -78.9% (active) with UACC-257 melanoma and -74.9% (active) with M14 melanoma.

For `Cc1nc2ccccc2c(/C=C/c2ccc(F)cc2)c1C(=O)/C=C/c1ccccc1`, the growth is 20.7% in the assay with NCI-H23 lung; 50.6% with NCI-H226 lung; 37.7% with NCI-H322M lung; -4.45% (active) in the assay on HOP-62 NSCLC; -41.9% (active) in the assay with NCI-H460 lung; 50.6% with HOP-92 NSCLC. Besides, the growth in the assay with NCI-H522 lung was 5.78% (active); with A549/ATCC NSCLC, 25%; in the assay on 786-0 renal, 24.1%; with COLO 205 colon, 10.5%; with DU-145 prostate, 10.2%; in the assay on K-562 leukemia, 6.31% (active). Besides, the growth in the assay with MALME-3M melanoma was 31.1%; with MDA-MB-231 breast, 22.4%; in the assay with RXF 393 renal, -3.77% (active); in the assay with SF-268 CNS, 37.9%; in the assay on SF-295 CNS, 32.5%; in the assay on SF-539 CNS it was 1.11% (active). Further, the growth is 7.87% (active) in the assay on UACC-257 melanoma and 12.4% in the assay with M14 melanoma.

With `COC12C=C/C(=C(/C(=O)OCc3csc(SC)n3)C(=O)CCCCCCCCC3(OC)C=C/C(=C(/C(=O)OCc4cnc(SC)s4)C(=O)CCCCCCCC1)O3)O2` (stereo not given), the growth with NCI-H23 lung was 15.7%; in the assay with NCI-H226 lung, 12%; with NCI-H322M lung, 46.5%; in the assay on HOP-62 NSCLC, 58.7%; in the assay on NCI-H460 lung, 27.2%; in the assay with HOP-92 NSCLC, 78.2%. The growth is 24.2% in the assay on NCI-H522 lung; 39.8% in the assay with A549/ATCC NSCLC; 35.1% with 786-0 renal; 25.5% with COLO 205 colon; 50.3% with DU-145 prostate; 25.3% with K-562 leukemia. The growth is -1.67% (active) in the assay with MALME-3M melanoma; 19.1% in the assay on MDA-MB-231 breast; -35.4% (active) with RXF 393 renal; 44.7% with SF-268 CNS; 14.8% in the assay on SF-295 CNS; 27.4% in the assay with SF-539 CNS. In addition, the values for the growth with UACC-257 melanoma and in the assay on M14 melanoma were 56.8% and 12%, respectively.

With `O=C(NN1C(=O)CSC1c1cccc([N+](=O)[O-])c1)c1ccc(NC(=O)c2ccccn2)cc1` (stereo not given), the growth in the assay on NCI-H23 lung was 94.4%; with NCI-H226 lung it was 106%; in the assay with NCI-H322M lung, 90.5%; in the assay with HOP-62 NSCLC, 95.4%; in the assay with NCI-H460 lung it was 102%; in the assay on HOP-92 NSCLC, 104%. Moreover, the growth in the assay on NCI-H522 lung was 95.3%; in the assay with A549/ATCC NSCLC it was 100%; with 786-0 renal it was 96.9%; with COLO 205 colon, 103%; in the assay on DU-145 prostate, 94.1%; with K-562 leukemia, 100%. Moreover, the growth in the assay with MALME-3M melanoma is 94.4%; in the assay with MDA-MB-231 breast, 113%; with RXF 393 renal it was 115%; in the assay with SF-268 CNS, 96.1%; in the assay on SF-295 CNS, 97.2%; in the assay with SF-539 CNS, 99.8%. The values for the growth in the assay on UACC-257 melanoma and in the assay on M14 melanoma were 99% and 102%, respectively.

Regarding `Cc1cc(=O)oc2cc(Oc3nc(Br)cn4c(Br)cnc34)ccc12`, the growth in the assay with NCI-H23 lung is 63.9%; with NCI-H226 lung, 53.6%; in the assay with NCI-H322M lung it was 76.8%; in the assay on HOP-62 NSCLC it was 51.7%; with NCI-H460 lung, 73.9%; in the assay with HOP-92 NSCLC it was 37.2%. The growth is 54.8% with NCI-H522 lung; 77.8% in the assay on A549/ATCC NSCLC; 29% with 786-0 renal; 113% with COLO 205 colon; 75% in the assay on DU-145 prostate; 93.6% in the assay with K-562 leukemia. Besides, the growth was 46.9% in the assay with MALME-3M melanoma; 29.6% with MDA-MB-231 breast; 44.2% with RXF 393 renal; 56.6% in the assay on SF-268 CNS; 99.9% in the assay on SF-295 CNS; 47.2% in the assay on SF-539 CNS. Also, the figures for the growth in the assay on UACC-257 melanoma and with M14 melanoma were 89.1% and 82.8%, respectively.
